PubChem BioAssay AID1276 (Columbia University Molecular Screening Center, 2008)
The campaign covered roughly 190,000 compounds. About 2,000 (1.1%) were called active.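 The calls were made as follows: active = activation above a set limit, based on mean plus 3 SD of controls (cut at about 140% in these data); inconclusive = one replicate above the limit, the other below; inactive = the rest.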 This excerpt belongs to a sample that is enriched for actives.

Assay: APP 5'UTR reporter signal increase – luciferase, SH-SY5Y cells, primary screen (AID 1276)
Settings: SH-SY5Y APP 5'UTR luciferase reporter, luminescence; at 2 µM; hits give high values; zero percent = DMSO vehicle wells

activation, active:
CN(C)CCN=c1cc(-c2ccccc2)oc2ccc(Cl)cc12 158%
COc1cccc(/C=C/C(=O)Nc2ccc3c(c2)OCCO3)c1 168%
CCCCOc1ccc(-c2nnc(-c3ccco3)o2)cc1 136%
CCOc1ccc(-c2nnc(-c3ccco3)o2)cc1 147%

activation, inactive:
CCCC1NC(=S)NC(C)=C1C(C)=O (configuration not stated) -10.8%
O=C(NNc1ncnc2c1cnn2-c1ccccc1)c1ccco1 6%
COc1ccc(C(=O)Nc2nncs2)c(OC)c1 31.6%
NC1=NC(=O)C(Cc2cccc(Cl)c2)S1 (configuration not stated) 11.8%
O=C(CN1CCN(c2ccccn2)CC1)N1CCc2ccccc21 30.9%
O=C1CC(c2ccccc2)=NN1c1ccc([N+](=O)[O-])cc1 -12.9%
Cc1ccc2nsnc2c1S(=O)(=O)N1CCCC1C(=O)O (configuration not stated) -2.44%
CCCCCN(C(=O)NC(=O)Nc1cccc(C)c1C)S(C)(=O)=O 12.9%
O=C(COC(=O)CNS(=O)(=O)c1ccccc1)NC12CC3CC(CC(C3)C1)C2 0.34%
COc1ccc(-c2nn3c(-c4ccccc4)nnc3s2)cc1OC 12.1%
COC(=O)c1cc2n(n1)CCCNC2=O -7.46%
CC(NC(=O)COC(=O)c1cc(=O)[nH]c2ccccc12)c1ccccc1 (configuration not stated) -4.94%
CC(=O)c1ccc(-c2nnc(CCC(=O)N(C)Cc3cnc4ccccn34)o2)s1 -5.43%
O=C(Nc1ccc(Cl)cn1)Nc1cccs1 25.6%
O=C(Nc1ccc(N2CCN(C(=O)C3CC3)CC2)cc1)c1cccs1 -0.31%
COc1ccc(Br)cc1C(=O)NC(=S)Nc1cc(-c2nc3ccccc3[nH]2)ccc1C 21.4%
CC(C)CNC(=S)NC(=O)c1ccc(Cl)cc1 37.3%
COc1ccc(/C=C/C(=O)Nc2ccc3c(c2)OCCO3)cc1OC -0.48%
CC(OC(=O)c1ccccc1OCc1ccc(Cl)cc1)C(N)=O (configuration not stated) 40.4%
O=C(CSc1ccc([N+](=O)[O-])cn1)Nc1ccc(N2CCOCC2)c(Cl)c1 -13%
NC(=NC(=O)c1ccccc1)N1CCOCC1 9.73%
COC(=O)c1c(NC(C)=O)sc(C(=O)Nc2ccccc2OC)c1C 2.59%
COc1ccc(C(=O)/C=C/Nc2ccccn2)cc1 134%
